These results are taken from PubChem BioAssay (NCATS).

In experiment [1] the target is Cytochrome P450 3A4 (Homo sapiens) (UniProt P08684). The experiment is described as follows: qHTS Assay for Inhibitors and Substrates of Cytochrome P450 3A4 (AID 884). Further: potency means the concentration at half of the fitted maximal effect; nearly all actives have a fitted effect of over 50% in size. The method in brief: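 20 nM human CYP3A4 with 25 uM Luciferin-PPXE (at KM) in 200 mM KPO4, preincubated 10 min with compound; NADPH regeneration started a 60 min RT reaction. Luciferin detected by luminescence, normalized to 57 uM ketoconazole as full inhibition.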

The target is the same in experiment [2]. The experiment is described as follows: qHTS Assay for Activators of Cytochrome P450 3A4 (AID 885). Further: nearly all actives have a fitted effect of over 65% in size. The method in brief: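 Signal was normalized against complete inhibition by 57 uM ketoconazole. The reaction used 20nM CYP3A4 with 25uM Luciferin-PPXE, 10-min compound preincubation and a 60-min NADPH-supported step at RT.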
Background: In qHTS, concentration-response curves come from the screen itself.

Experiment [3] has as its target Cytochrome P450 2D6 (Homo sapiens) (UniProt P10635). The experiment is described as follows: qHTS Assay for Inhibitors and Substrates of Cytochrome P450 2D6 (AID 891). Further: nearly all actives have a fitted effect of over 60% in size. Further: potency means the concentration at half of the fitted maximal effect. The method in brief: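 Human CYP2D6 (5 nM) with 30 uM Luciferin-ME EGE (at Km) in 100 mM KPO4, compound preincubated 10 min, then NADPH regeneration system for 60 min at room temperature. Luciferin read by luminescence; normalized to 1.43 uM quinidine.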

In experiment [4] the target is Cytochrome P450 2C19 (Homo sapiens) (UniProt P33261). The experiment is described as follows: qHTS Assay for Inhibitors and Substrates of Cytochrome P450 2C19 (AID 899). Further: potency means the concentration at half of the fitted maximal effect; nearly all actives have a fitted effect of over 60% in size. The method in brief:
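Human CYP2C19 (5nM) with Luciferin-H EGE at 10uM (its KM) in 50mM KPO4 was preincubated with compound for 10 min at 37C. NADPH regeneration started a 60 min 37C reaction. Luciferin was read by luminescence, normalized to 57uM ketoconazole.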

Values without a mark were called inactive. Records with an inconclusive call do not appear. Activity calls are given as the source filed them. The call rests on the fitted dose curve; in most records, active means well fitted curve in the direction sought with a large enough effect; inconclusive means small, poorly fitted or top-dose-only effect, or another doubt; inactive means no such curve, though single readings can be large; an effect the other way counts as inactive or inconclusive.

Sequence of Cytochrome P450 3A4 (Homo sapiens) (P08684 whole entry, looked up): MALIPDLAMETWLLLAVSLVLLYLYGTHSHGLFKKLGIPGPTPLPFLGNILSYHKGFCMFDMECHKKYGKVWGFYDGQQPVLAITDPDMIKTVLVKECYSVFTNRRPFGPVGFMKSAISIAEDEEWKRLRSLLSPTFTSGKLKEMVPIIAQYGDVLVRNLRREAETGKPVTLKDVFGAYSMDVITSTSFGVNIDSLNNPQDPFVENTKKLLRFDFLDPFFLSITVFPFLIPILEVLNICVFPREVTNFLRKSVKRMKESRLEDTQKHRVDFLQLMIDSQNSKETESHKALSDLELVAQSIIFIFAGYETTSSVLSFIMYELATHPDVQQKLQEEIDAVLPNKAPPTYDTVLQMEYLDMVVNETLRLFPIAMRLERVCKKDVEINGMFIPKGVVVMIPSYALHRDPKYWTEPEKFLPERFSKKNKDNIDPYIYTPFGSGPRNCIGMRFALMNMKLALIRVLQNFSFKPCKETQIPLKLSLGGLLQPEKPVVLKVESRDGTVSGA
Sequence of Cytochrome P450 2C19 (Homo sapiens) (P33261 whole entry, looked up): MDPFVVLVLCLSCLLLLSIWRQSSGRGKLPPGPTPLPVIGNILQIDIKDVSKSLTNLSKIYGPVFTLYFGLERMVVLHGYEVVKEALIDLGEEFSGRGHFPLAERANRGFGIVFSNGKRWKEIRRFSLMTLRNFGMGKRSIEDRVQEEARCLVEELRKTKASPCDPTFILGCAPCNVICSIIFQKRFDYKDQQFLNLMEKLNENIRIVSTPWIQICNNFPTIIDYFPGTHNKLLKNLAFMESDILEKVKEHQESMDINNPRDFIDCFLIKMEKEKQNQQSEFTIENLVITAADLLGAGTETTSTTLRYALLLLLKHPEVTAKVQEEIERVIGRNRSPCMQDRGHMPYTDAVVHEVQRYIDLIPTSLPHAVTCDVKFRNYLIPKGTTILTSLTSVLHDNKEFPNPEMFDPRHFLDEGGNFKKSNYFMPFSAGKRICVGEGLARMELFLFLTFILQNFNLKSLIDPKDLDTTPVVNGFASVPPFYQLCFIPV
Sequence of Cytochrome P450 2D6 (Homo sapiens) (P10635 whole entry, looked up): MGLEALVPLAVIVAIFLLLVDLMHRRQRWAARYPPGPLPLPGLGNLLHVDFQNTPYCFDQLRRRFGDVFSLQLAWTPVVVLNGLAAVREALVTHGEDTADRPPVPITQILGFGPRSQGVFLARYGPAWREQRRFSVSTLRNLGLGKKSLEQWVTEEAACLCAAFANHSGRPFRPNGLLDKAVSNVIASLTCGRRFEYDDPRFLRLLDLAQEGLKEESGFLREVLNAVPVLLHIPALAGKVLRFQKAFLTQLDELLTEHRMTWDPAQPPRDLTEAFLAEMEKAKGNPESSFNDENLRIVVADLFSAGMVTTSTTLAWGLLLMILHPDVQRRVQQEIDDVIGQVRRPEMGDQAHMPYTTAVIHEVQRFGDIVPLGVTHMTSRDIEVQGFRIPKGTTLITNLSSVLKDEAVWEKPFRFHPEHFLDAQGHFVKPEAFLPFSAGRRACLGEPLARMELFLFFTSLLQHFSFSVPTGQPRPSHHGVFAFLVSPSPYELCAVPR

On to `CC(Cc1ccccc1)C(=O)NCCc1c[nH]c2ccccc12` (centres undefined), for which the Potency in experiment [1] is 2.51 µM (active). Also, the Potency result in experiment [2] is “inactive”.
The matching figures for `COC(=O)c1ccc(C(NC(=O)OCc2ccccc2)/C(=C/[C@@H](C)C(=O)NCc2ccc(OC)c(O)c2)c2cccnc2)cc1` (some centres undefined): 2.51 µM (active) and “inactive”.
For `CCC1=C2CC[C@H]3C(=O)N(CC)C(=O)[C@H]3[C@H]2[C@@]2(Cc3ccccc3)C(=O)N(Cc3ccccc3)C(=O)N2C1=O` the same measures were 3.98 µM (active) and “inactive”.
For `CNC(=O)[C@@H](Cc1ccccc1)N(C)C(=O)[C@@H](Cc1ccc2ccccc2c1)N(C)C(=O)/C=C/CC(C)(C)N` the same measures were 7.94 µM (active) and “inactive”.
For the compound `CCC1=C2CC[C@H]3C(=O)N(c4ccccc4)C(=O)[C@H]3[C@H]2[C@@]2(Cc3ccccc3)C(=O)N(CC(=O)OC)C(=O)N2C1=O`, in experiment [1], the Potency is 3.98 µM (active). Besides, the Potency result in experiment [2] is “inactive”.
For `CCC1=C(OC(=O)N(CC)CC)N2C(=O)OC(=NCCc3c[nH]c4ccccc34)[C@]2(C)[C@H]2C1=CC[C@H]1C(=O)N(C)C(=O)[C@H]12` the same measures were 1.26 µM (active) and “inactive”.
For `COC(=O)[C@@H]1C[C@H]2CC[C@H](O)C[C@H]2N1Cc1ccc(C(C)(C)C)cc1`, the Potency in experiment [1] is 5.01 µM (active). In experiment [2], the Potency result was “inactive”.
As to `Cc1ccc(S(=O)(=O)N[C@@H]2COC(=O)C/C=C\[C@H](C)COC(=O)N[C@@H](C)C(=O)C/C=C\[C@H]2C)cc1`, the Potency in experiment [1] was 3.16 µM (active). Also, the activity change, positive = activation in experiment [2] is -86.3% [at 11.4 µM].
With `C[C@H]1C2=C3C(C[C@H]4C(=O)N(c5ccccc5)C(=O)[C@H]4[C@H]3[C@@]3(Cc4ccccc4)C(=NCCc4c[nH]c5ccccc45)OC(=O)N3C2=O)[C@H]2C(=O)N(c3ccccc3)C(=O)[C@H]21` (some centres undefined), in experiment [1], the Potency was 2.51 µM (active). In addition, the Potency entry in experiment [2] is “inactive”.
On to `COc1c(O)c(O)cc2c1oc1c3cc(C)ccc3oc(=O)c21`, for which the Potency in experiment [1] was 25.1 µM (active). Besides, the Potency entry in experiment [2] is “inactive”.
For `CCC1=C(OC(=O)N(CC)CC)N2C(=O)OC(=NCCc3c[nH]c4ccccc34)[C@]2(Cc2ccccc2)[C@H]2C1=CC[C@H]1C(=O)N(CC(=O)OC)C(=O)[C@H]12` the same measures were 2.51 µM (active) and “inactive”.
For `COC(=O)[C@@H]1C[C@@H]2CC[C@@H](O)C[C@@H]2N1Cc1ccc(-c2ccccc2)cc1` the same measures were 20 µM (active) and “inactive”.
For `CCCCCCC#CC1C=CC(OC(=O)OCC)C(COC(=O)OCC)O1` (centres undefined), the results for the Potency in experiment [1] and in experiment [4] were 3.98 µM (active) and 2 µM (active), respectively. Further, the activity change, positive = activation in experiment [2] is -78% [at 11.4 µM]. Besides, the Potency result in experiment [3] is “inactive”.
For the compound `C/C(CCC(=O)OC[C@@H]1O[C@H](C#Cc2ccccc2)C=C[C@@H]1Oc1ccc(C)cc1)=N/O[C@@H](C)CN1CCCc2nc(C)c(C)cc21`, the Potency is 3.98 µM (active) in experiment [1], 3.16 µM (active) in experiment [3] and 3.16 µM (active) in experiment [4]. The activity change, positive = activation in experiment [2] was -95.5% [at 11.4 µM].
Turning to `Nc1ccccc1C(=O)/C=C\c1ccc2c(c1)OCO2`, the Potency in experiment [1] and in experiment [3] was 3.16 µM (active) throughout. Moreover, the activity change, positive = activation in experiment [2] is -84.3% [at 11.4 µM].
On to `CC(=O)OC[C@H]1O[C@@H](O/N=C(\C)CCC(=O)OC[C@@H]2O[C@H](C#Cc3ccccc3)C=C[C@@H]2Oc2ccc(C)cc2)[C@H](OC(C)=O)[C@@H](OC(C)=O)[C@H]1OC(C)=O`, for which the Potency in experiment [1] was 3.16 µM (active); in experiment [3], 3.98 µM (active). The activity change, positive = activation in experiment [2] was -90.4% [at 11.4 µM].
As for `C=CCOC(=O)C(C(C)=O)C(NC(=O)OC)c1cccc(F)c1` (centres undefined), the results for the Potency in experiment [1] and in experiment [4] were 0.0794 µM (active) and 0.1 µM (active), respectively. Further, the activity change, positive = activation in experiment [2] was -72.4% [at 11.4 µM]. Further, the Potency entry in experiment [3] was “inactive”.
As to `CC(=O)OCC1OC(C#Cc2ccc(C)cc2C)C=CC1OC(C)=O` (centres undefined), the results for the Potency in experiment [1] and in experiment [3] were 3.16 µM (active) and 3.98 µM (active), respectively. Further, the activity change, positive = activation in experiment [2] is -83.4% [at 11.4 µM].
As to `C=C(C)C(O)/C=C/c1ccc(C)cc1` (centres undefined), the Potency in experiment [1] was 3.98 µM (active); in experiment [4], 5.01 µM (active). In addition, the activity change, positive = activation in experiment [2] is -72.8% [at 11.4 µM]. In addition, the Potency result in experiment [3] is “inactive”.
On to `COC(=O)C/C=C\[C@@H](C)[C@@H](/C=N\OC[C@@H](O)COCc1ccco1)NS(=O)(=O)c1ccc(C)cc1`, for which the Potency in experiment [1] is 3.16 µM (active). The activity change, positive = activation in experiment [2] was -107% [at 11.4 µM]. The Potency entry in experiment [3] was “inactive”.
Regarding `C=C(C)C(O)/C=C/c1ccc(OC)cc1` (centres undefined), the Potency in experiment [1] was 5.01 µM (active). Further, the activity change, positive = activation in experiment [2] was -85.8% [at 11.4 µM]. Besides, the Potency entry in experiment [3] was “inactive”.
With `COc1ccc(C#CC2C=CC(Oc3cc(C)cc(C)c3)C(CO)O2)cc1` (centres undefined), the results for the Potency in experiment [1], in experiment [3] and in experiment [4] were 1.58 µM (active), 3.98 µM (active) and 0.0631 µM (active), respectively. Further, the activity change, positive = activation in experiment [2] was -94.5% [at 11.4 µM].
